Measurements published in PubChem BioAssay (NCATS).
Results filed as inconclusive are left out. A number with no mark means an inactive call. Activity calls are given as the source filed them. The call rests on the fitted dose curve; in most records, active means well fitted inhibition curve with a large enough effect; inconclusive means small, poorly fitted or top-dose-only effect; inactive means flat fitted curve, though single readings scatter.

test: BET inhibitor-based combinations targeting novel dependencies in MECOM-rearranged (r) AML: AML-191 cell line (AID 2202236; further: nearly all actives have a fitted effect of over 35% in size;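 on viability (% of control): plate controls were vehicle wells for no effect and wells without cells for full effect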); conditions: AML-191 viability, CellTiter-Glo luminescence, 48 h; series mostly up to 46 µM
Excerpt: Ecotropic viral insertion site 1 (EVI1) is located on chromosome 3q26.2 as part of the MECOM (MDS and EVI1 complex) locus. Under normal hematopoiesis, EVI1 is a regulator of hematopoietic stem cell maintenance and self-renewal and EVI1 levels decrease as the cells differentiate. In approximately 5-10% of de novo acute myeloid leukemia (AML) EVI1 is aberrantly expressed, including Chromosomal inv(3)(q21;q26.2) or t(3;3)(q21;q26.2) alterations (MECOM-r) that account for about 50% of AML with EVI1 overexpression 31. AMLs with high levels of EVI1 have a poor prognosis and an overall survival time averaging between 10-14 months. EVI1 overexpression confers resistance in leukemia cells, highlighting the need to develop new targeted therapies for EVI1 overexpressing AMLs.
Here, we performed an unbiased chemical drug screening by evaluating the single agent activity of a collection of 2,480 oncology-focused, approved and investigational drugs (NCATS Mechanism Interrogation Plates, MIPE v5.0) against a panel of seven AML cell lines. These included four MECOM-r cell-lines (AML-191, AML-194, UCSD-AML1 and HNT-34) and three non-MECOM-r AMLs (MV4-11, OCI-AML3 and SET-2). Exploiting the mechanistic redundancy built in the library, we identified target-level sensitivities in MECOM-r AML cells and relative activity as compared to other AML subtypes.
A collection of 2480 mechanistically annotated dugs (MIPE v5.0) was used to screen four 3q26.2 rearranged AML cell lines and three non-3q26.2 rearranged AML cell lines. This library purposely exploits redundancy by including multiple inhibitors of key onco-targets, while simultaneously encompassing mechanistic diversity, targeting more than 800 distinct mechanisms of action. Briefly, cells were seeded in 5 uL of growth media using a Multidrop Combi dispenser into 1536 well white polystyrene tissue culture treated plates (Corning) at a density of 500cells/well. For each cell-line, for each of the 2480 drugs in MIPE v5.0 library, an 11-point dose curve was generated via a 1536 pin-tool. Plates were incubated for 48 hr at standard incubator conditions, covered by a stainless steel gasketed lid to prevent evaporation. Cell viability was determined by luminescence based, Cell Titer Glo assay (Promega). In detail, 3 uL of Cell Titer Glo were added to each well and plates were incubated at room temperature for 15 min with a stainless-steel lid in place. Luminescence readings were taken using a Viewlux (PerkinElmer) with a 2 s exposure time per plate. Compound dose-response curves were normalized to DMSO and empty well controls on each plate. Quantitative drug activity data from dose-response curves was determined utilizing area Under the Curve (AUC) and Z-transformed AUC (Z-AUC, a mean-centering transformation applied to each individual cell-line screened).
Potency means the concentration at half of the fitted maximal effect.

| SMILES | Potency | viability (% of control) |
| --- | --- | --- |
| NC(=O)c1cnccn1 | inactive | – |
| Cc1cc(OCCCS(C)(=O)=O)cc(C)c1-c1cccc(COc2ccc3c(c2)OC[C@H]3CC(=O)O)c1 | inactive | – |
| O=c1[nH]c(=O)n(C2CCCO2)cc1F (stereo not given) | inactive | – |
| COc1cc2nccc(Oc3ccc(NC(=O)NC4CC4)c(Cl)c3)c2cc1C(N)=O | 20.9 µM (active) | – |
| C[C@]1(c2nc3c(C(N)=O)cccc3[nH]2)CCCN1 | inactive | – |
| CC1(C)CCC2=C(O1)c1ccccc1C(=O)C2=O | 7.42 µM (active) | – |
| COc1cc(C(=O)NS(=O)(=O)c2ccccc2C)ccc1Cc1cn(C)c2ccc(NC(=O)OC3CCCC3)cc12 | inactive | – |
| CC(C)C[C@H](NC(=O)CNC(=O)c1cc(Cl)ccc1Cl)B(O)O | 0.166 µM (active) | – |
| COc1cc(C)c(Sc2cnc(NC(=O)c3ccc(CNC(C)C(C)(C)C)cc3)s2)cc1C(=O)N1CCN(C(C)=O)CC1 (stereo not given) | 14.8 µM (active) | – |
| O=C(O)c1cn(C2CC2)c2cc(N3CCNCC3)c(F)cc2c1=O | – | 102% [at 8.46 µM] |
| CN1CCN(CCOc2cc(OC3CCOCC3)c3c(Nc4c(Cl)ccc5c4OCO5)ncnc3c2)CC1 | 18.6 µM (active) | – |
| Nc1[nH]c(=O)ncc1F | inactive | – |
| CC(C)COCC(CN(Cc1ccccc1)c1ccccc1)N1CCCC1 (stereo not given) | 20.9 µM (active) | – |
| O=C(O)C1=CC(O)C(O)[C@H](O)C1 (stereo not given in full) | inactive | – |
| O=NN(CCCl)C(=O)NC1CCCCC1 | inactive | – |
| CC(C)Cn1cnc2c(N)nc3ccccc3c21 | inactive | – |
| COc1ccc(CC2SC(=O)NC2=O)cc1C(=O)NCc1ccc(C(F)(F)F)cc1 (stereo not given) | inactive | – |
| CC(=O)Nc1nc(C)c(-c2ccc(Cl)c(S(=O)(=O)NCCO)c2)s1 | 5.25 µM (active) | – |
| CCN1CCN(c2ccc(Nc3cc(N(C)C(=O)Nc4c(Cl)c(OC)cc(OC)c4Cl)ncn3)cc2)CC1 | 26.3 µM (active) | – |
| N#CC1(c2ccc(NC(=O)c3cccnc3NCc3ccncc3)cc2)CCCC1 | inactive | – |

| SMILES | Potency | viability (% of control) |
| --- | --- | --- |
| Cc1cc(C(C)(C)C)c(O)c(C)c1CC1=NCCN1 | inactive | – |
| CCc1ccc(C(=O)Nc2cc(CN3CCN(C)CC3)cc(C(F)(F)F)c2)cc1C#Cc1cnc2ccnn2c1 | 5.9 µM (active) | – |
| NC(=O)c1cccc2[nH]c(-c3ccc([C@H]4CCCN4)cc3F)nc12 | 16.6 µM (active) | – |
| COc1ccc(S(=O)(=O)Nc2cc(-c3c(O)ccc4ccccc34)c(O)c3ccccc23)cc1 | 1.86 µM (active) | – |
| CCN(CC)CCCC(C)Nc1nc(C)cc(Nc2ccc3nc(C)cc(N)c3c2)n1 (stereo not given) | inactive | – |
| Cc1ccc(C(=O)Nc2ccc(S(=O)(=O)O)c3cc(S(=O)(=O)O)cc(S(=O)(=O)O)c23)cc1NC(=O)c1cccc(NC(=O)Nc2cccc(C(=O)Nc3cc(C(=O)Nc4ccc(S(=O)(=O)O)c5cc(S(=O)(=O)O)cc(S(=O)(=O)O)c45)ccc3C)c2)c1 | inactive | – |
| CCCC1OC2C[C@@H]3[C@H]4CCC5=CC(=O)C=C[C@]5(C)[C@H]4C(O)C[C@]3(C)[C@]2(C(=O)CO)O1 (stereo not given in full) | 0.0295 µM (active) | – |
| CCN1CCN(Cc2ccc(Nc3ncc(F)c(-c4cc(F)c5nc(C)n(C(C)C)c5c4)n3)nc2)CC1 | 2.95 µM (active) | – |
| Cc1ncc(NC(=O)c2ccc(CN3CCN(C)CC3)c(C(F)(F)F)c2)cc1Nc1nccc(-c2cccnc2)n1 | 18.6 µM (active) | – |
| NC(=O)[C@H]1CCS[C@@H]2C[C@]3(CCCN3C(=O)Cc3ccc(NC(=O)COc4ccc(Cl)cc4Cl)cc3)C(=O)N12 | 5.25 µM (active) | – |
| Cc1cccc(Oc2cnc(=O)[nH]c2)c1 | inactive | – |
| CC(C)c1c2cc(-c3ccnc(NC4CCC(NC5CCOCC5)CC4)n3)ccc2nn1C (stereo not given) | 0.166 µM (active) | – |
| CNc1nccc(-c2cccnc2Oc2cc(C(=O)Nc3cccc(C(F)(F)F)c3)ccc2C)n1 | 6.61 µM (active) | – |
| O=C(O)c1cccc(-c2noc(-c3ccccc3F)n2)c1 | 20.9 µM (active) | – |
| N[C@@H](Cc1ccc(O)c(O)c1)C(=O)O | inactive | – |
| COc1ccc(-n2nc(C(N)=O)c3c2C(=O)N(c2ccc(N4CCCCC4=O)cc2)CC3)cc1 | inactive | – |
| O=C(Nc1ccc2c(c1)CCN(Cc1ncn[nH]1)C2)c1ccccc1-c1ccc(C(F)(F)F)cc1 | inactive | – |
| Cc1cn2cc(C(=O)N(C)CCO)cc(N[C@@H]3CCOc4cccc(C)c43)c2n1 | inactive | – |
| NS(=O)(=O)c1cccc2c1C(=O)c1cccc(O)c1C2=O | 2.35 µM (active) | – |
| O=c1ncn2nc(Sc3ccc(F)cc3F)ccc2c1-c1c(Cl)cccc1Cl | 29.5 µM (active) | – |
